# Assay outcomes from PubChem.
# GALK inh = galactokinase (human) inhibition; P51570; Purified GALK, Kinase-Glo residual ATP luminescence; Potency, µM (series often up to 57.5 µM), inactives show at the highest dose activity change, negative = inhibition, hits mostly inhibitors; 270,000 tested, 0.007% active; further: potency means the concentration at half of the fitted maximal effect
#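 Quantitative HTS: GALK 5 nM, ATP 35 uM, galactose 100 uM, 1 h room temperature, then luciferase-based ATP detection.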
# Coupling enz = inhibits coupling enzyme system, counter-screen for aldolase hits | coupling enzyme system counterscreen, AmpLite Red fluorescence | activity change, negative = inhibition, % at 58.2 µM, hits read low | 290,000 tested, 0.67% active; in the data active means activity change below about -30%
#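 Activity here indicates interference with the coupling reaction, not aldolase inhibition. Compounds at 57.5 uM final met coupling enzymes for 10 min at RT; substrate and AmpLite Red detection followed, with a 525/598 nm fluorescence read after 20 min.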
# TrxR1 substrate = is turned over as a substrate by rat TrxR1 | purified TrxR1 substrate turnover, NADPH consumption readout | Potency, µM (highest dose often 114 µM), for inactives: top-dose activity change, negative = substrate turnover | O89049 | AID 588456 | 390,000 tested, 0.01% active; further: potency means the concentration at half of the fitted maximal effect; nearly all actives have a fitted effect of over 50% in size
#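 Rat TrxR1, dispensed at 90 nM, was prereduced with 400 uM NADPH (final) for 5 min at ~22 deg C, then incubated with compound 15 min before 400 uM selenite. A first-read NADPH fluorescence drop versus no-compound background flagged substrates.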
# TrxR1 inh = blocks rat thioredoxin reductase 1; O89049; recombinant rTrxR1, NADPH fluorescence consumption, selenite substrate; Potency, µM (doses to about 114 µM), inactives show top-dose activity change, negative = inhibition, usual class: inhibitors; 390,000 tested, 1% active; AID 588453; further: potency means the concentration at half of the fitted maximal effect; nearly all actives have a fitted effect of over 65% in size
#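 Rat TrxR1 (90 nM in the dispensed reagent) was pre-reduced with 400 uM NADPH for 5 min at room temperature, then incubated with compound for 15 min. After 400 uM selenite was added, NADPH fluorescence (Ex 340/Em 450 nm) was followed for 8 min.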
# USP1-UAF1 inh = blocks the human USP1/UAF1 deubiquitinase complex | 390,000 tested, 0.23% active | O94782 | Potency, µM (titrated, usually from 57.1 µM), inactives show at the top dose activity change, negative = inhibition, actives largely listed as inhibitors | AID 743255 | recombinant USP1/UAF1, Ub-Rhodamine cleavage fluorescence; further: potency means the concentration at half of the fitted maximal effect; nearly all actives have a fitted effect of over 60% in size
# Target sequence (O94782 whole entry, looked up): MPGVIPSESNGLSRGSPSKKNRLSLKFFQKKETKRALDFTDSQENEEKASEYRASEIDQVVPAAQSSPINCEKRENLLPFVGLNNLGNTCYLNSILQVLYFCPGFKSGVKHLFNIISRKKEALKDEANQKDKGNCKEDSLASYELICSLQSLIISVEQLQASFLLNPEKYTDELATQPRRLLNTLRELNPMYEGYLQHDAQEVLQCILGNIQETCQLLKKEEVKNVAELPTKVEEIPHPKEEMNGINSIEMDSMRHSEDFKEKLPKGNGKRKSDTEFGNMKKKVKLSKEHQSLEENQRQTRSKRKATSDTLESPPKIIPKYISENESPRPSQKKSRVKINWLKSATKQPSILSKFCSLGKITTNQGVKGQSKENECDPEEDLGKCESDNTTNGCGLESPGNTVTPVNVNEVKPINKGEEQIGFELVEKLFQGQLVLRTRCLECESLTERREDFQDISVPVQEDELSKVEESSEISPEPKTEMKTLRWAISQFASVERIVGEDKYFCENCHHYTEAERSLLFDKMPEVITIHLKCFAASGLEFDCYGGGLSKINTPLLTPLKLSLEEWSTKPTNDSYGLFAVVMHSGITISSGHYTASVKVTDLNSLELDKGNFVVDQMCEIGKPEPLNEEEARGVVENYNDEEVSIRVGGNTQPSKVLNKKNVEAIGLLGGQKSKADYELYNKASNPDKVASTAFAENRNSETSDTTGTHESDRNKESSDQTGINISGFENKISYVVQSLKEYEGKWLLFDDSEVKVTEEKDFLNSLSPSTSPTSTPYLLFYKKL
#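 1 nM enzyme complex + cpd, 15 min RT; start with Ub-Rho 150nM final; kinetic fluorescence ex 480/em 540, 6 reads q60 s. Buffer 50mM HEPES pH 7.8, 0.5mM EDTA, 0.1 mg/ml BSA, 1mM TCEP, 0.01% Tween-20.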
# * hit, by the source's call; i = inactive; ? = inconclusive; nt = no result given; [ ] = remark or other dose. The list is not random: actives were taken first. Their share in the collection is about 1.5%. Unless noted, the call rests on the fitted dose curve; in most records, active means well fitted curve in the direction sought with a large enough effect; inconclusive means small, poorly fitted or top-dose-only effect, or another doubt; inactive means no such curve, though single readings can be large; an effect the other way counts as inactive or inconclusive. On the % scale 0 is the no-effect control and ±100 the full control effect.
SMILES,GALK inh,Coupling enz,TrxR1 substrate,TrxR1 inh,USP1-UAF1 inh
CCS(=O)(=O)c1oc(-c2ccc(F)cc2)nc1S(=O)(=O)c1ccc(Br)cc1,nt,nt,7.7%,0.562µM*,-8.6%
CCN1/C(=C/c2ccc3cc(C)ccc3[n+]2CC)Sc2cc(C)c(C)cc21,-1.1%,1.5,-3.6%[57.1 µM],17.8%[57.1 µM],?
C[n+]1ccnc2cc(Cl)ccc21,nt,nt,-14.7%,?,nt
CN(Cc1ccco1)C(=O)CCc1nc2sc3c(c2c(=O)[nH]1)CCCC3,-2.9%,0.3,-3.0%,17.8µM*,2.6%
CCc1ccc(OCCn2c(CCNC(=O)C3CCCCC3)nc3ccccc32)cc1,nt,nt,-1.9%,10.1%,nt
COc1ccc(N2C(=O)c3ccccc3C2=O)cc1,3.7%,2.3,1.9%[57.1 µM],27.8%[57.1 µM],-17.4%
O=C(CCl)N1N=C(c2cccs2)CC1c1ccco1 (stereo not given),9.0%,2.7,-10.0%,14.1µM*,-2.6%
CCOc1ccc(C(=O)OC(C)C(=O)N2CCN(Cc3ccccc3)CC2)cc1 (stereo not given),nt,nt,8.0%[57.1 µM],14.5%[57.1 µM],-12.5%
CCOC(=O)N1CCN(/[N+]([O-])=N/Oc2ccc([N+](=O)[O-])cc2[N+](=O)[O-])CC1,nt,3.9,3.1%[57.1 µM],6.7µM*,nt
O=C1c2sc3nc4n(c(=O)c3c2CCC1Br)CCCCC4 (stereo not given),2.1%,-61.6*,5.9%,-13.4%,-18.3%
COc1ccc(Br)cc1/C=N/NC(=O)CNC(=O)C1COc2ccccc2O1 (stereo not given),-0.8%,-40.7*,-6.4%,4.5%,-18.2%
CC1(C)CC(=O)C(CS(=O)(=O)c2ccccc2)=C(O)C1,-2.2%,nt,4.7%,50.1µM*,-10.1%
CN1CC(C(=O)O)Cc2c1ccc1ccccc21 (stereo not given),-4.3%,-46.2*,316.7%,23.6%,?
CCCC(c1nnnn1CCOC)N(Cc1cc2cc(C)c(C)cc2[nH]c1=O)CC1CCCO1 (stereo not given),-1.2%,-41.4*,-2.7%,7.1%,-5.0%
NS(=O)(=O)Nc1c(Br)cc(Br)c2cccnc12,nt,nt,8.6%[0.457 µM],28.2µM*,nt
O=S(=O)(C/C(=C/CO)S(=O)(=O)c1ccccc1)c1ccccc1,0.3%,0.4,10.2%,2.24µM*,-15.7%
O=C(O)/C=C/c1ccc([N+](=O)[O-])o1,9.6%,5.9,-0.8%[57.1 µM],10µM*,-5.5%
O=C(CC(Sc1ccc(Br)cc1)C(=O)O)c1ccc(Br)cc1 (stereo not given),-6.7%,3.2,nt,nt,nt
COc1ccccc1NC(=S)NC(=O)/C=C/c1ccco1,0.7%,-2.7,-2.6%,20µM*,-21.1%
COc1ccc(C(=O)NC(=S)Nc2ccc(S(=O)(=O)Nc3cc(OC)ncn3)cc2)cc1,17.0%,3.2,-9.1%,44.7µM*,-2.6%
Cc1ccc(-c2nnc(SCCC(=O)Nc3ccccc3)n2C)cc1,nt,nt,-1.4%,14.6%,nt
Cc1ccc(S(=O)(=O)c2nc(-c3cccs3)oc2SC(C)C)cc1,nt,nt,9.9%,16.8%,-34.8%
COC(=O)C1=C(C)N(Cc2ccccc2)[C@]23O[C@](C(=O)OC)(C(=O)N2C1c1ccccc1)C1CCOC(=O)C13 (stereo not given in full),nt,-2.3,nt,nt,nt
CC(=O)N1CCn2c3c(c(=O)c4cc(C)ccc42)CCC31 (stereo not given),-2.0%,-42.3*,1.4%,?,31.6µM*
Cn1c(C(=O)NCCN2CCc3ccccc3C2)cc2c(=O)n(C)c3ccccc3c21,2.0%,-30.5*,2.2%,-4.8%,-23.4%
SMILES,GALK inh,Coupling enz,TrxR1 substrate,TrxR1 inh,USP1-UAF1 inh
CCC(C=C[C@@H]1OC(=O)C=C[C@H]1C)=C[C@H](C)CC=CC(C)=C[C@@H](C)C(=O)[C@@H](C)[C@H](O)[C@@H](C)CC(C)=CC(=O)O,nt,-59.1*,nt,nt,nt
COc1ccc(N2C(=O)CC(Sc3nc(C)c4c(n3)CCCC4)C2=O)cc1 (stereo not given),-0.1%,1.4,-2.6%,-4.6%,-24.8%
O=C(COC(=O)c1ccccc1OCCOc1ccccc1)Nc1ccc(Br)cc1,nt,nt,3.0%,7.9%,nt
O=C(C1=C(O)C(=O)N(Cc2ccco2)C1c1cccnc1)c1cc2ccccc2o1 (stereo not given),-0.4%,4.3,-7.3%,12.6µM*,-4.2%
Cc1cc(C)c2ccccc2n1,nt,nt,5.1%,7.4%,nt
O=C(COC(=O)c1ccc([N+](=O)[O-])s1)Nc1ccc(Cl)cn1,0.1%,-1.8,-2.2%,-15.6%,-20.1%
Cn1c2ccccc2c2ccc3c(c21)C(=O)C=CC3=O,nt,nt,15.3%[11.4 µM],-70.8%[57.1 µM],?
COc1cc(N)c(NC(=O)/C=C/c2nc3cc(OC)c(OC)cc3[nH]2)cc1OC,nt,nt,i,-89.3%,nt
O=c1[nH]c2c(-c3nc(-c4ccc(F)cc4)cs3)c(O)cn2c2ccc(Br)cc12,nt,nt,2.6%,8.1%,nt
CCCC[C@]12Cc3cc(OC)c(OC)cc3C(O1)C1=C(O2)C(=O)c2ccccc2C1=O,nt,-36.5*,nt,nt,nt
C[C@@H]1C[C@H]2[C@@H]3CCC4=CC(=O)C=C[C@]4(C)[C@@]3(F)C(O)C[C@]2(C)[C@@]1(O)C(=O)CO (stereo not given in full),nt,nt,-2.7%,-4.2%,nt
Cn1c(C(c2cc3ccccc3n2C)c2cc3ccccc3n2C)cc2ccccc21,nt,nt,-0.3%,-25.7%,nt
COC(=O)c1sc(-c2ccc(C(C)(C)C)cc2)cc1NC(=O)c1ccccc1C(=O)O,nt,2.1,6.0%,19.1%,28.2µM*
